# Screening results from PubChem.
# Sampled rows, rich in hits. Any-hit rate of the full collection: about 0.44%.
# p53 reactivator: restores transcriptional activity of mutant p53. H1299 p53-A138V BP100-luciferase reporter, luminescence, 24 h. Potency, µM (top dose mostly 92.2 µM), usual class: activators. actives 0.063% (n = 320,000); further: nearly all actives have a fitted effect of over 45% in size
#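 H1299 (p53-null), stable ts p53-A138V + BP100-Luc; 1000 cells/well, Opti-MEM/10% FBS; cpd 4 pt, 1:5; 24 h, 37 deg C, 5% CO2; detection reagent 10 min RT; luminescence.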
# Epigenetic derep: regulators of epigenetic silencing causing reporter derepression in mouse cells | Potency, µM (doses to about 53.9 µM), most hits filed as activators | murine LDR cells, GFP reporter derepression, 30 h | actives 0.2% (n = 280,000); further: nearly all actives have a fitted effect of over 60% in size
#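 Murine LDR cells carrying a silenced, genomically integrated CMV-driven GFP reporter were exposed to compound for 30 hours at 37 C. After PBS washes, GFP-positive cells (20–120 um objects) were counted by laser-scanning microplate cytometry.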
# B2AR arrestin: beta2AR (human) beta-arrestin recruitment activity; P07550; beta-arrestin recruitment to beta2AR, cell-based reporter; Potency, µM (series often up to 46.1 µM), most hits filed as activators; actives 0.02% (n = 330,000); further: nearly all actives have a fitted effect of over 65% in size
# Giardia kill: kills Giardia lamblia; AID 540267; activity change, % at 7.66 µM, hits read low; actives 0.15% (n = 340,000); Giardia lamblia trophozoite viability; in the data active means activity change below about -80%; inconclusive means between about -30% and that limit;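 further: parasites exposed to compound for two days anaerobically before the ATP read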
#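 Trophozoites 100 cells/well + cpd; 48 hrs, 37 deg C, anaerobic. ATPLite 1-Step added, 15-30 min RT, luminescence read (ATP-based viability).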
# PI4K2A inh: PI4K2A (human) kinase inhibition | Q9BTU6 | purified PI4K2A, ADP-Glo luminescence, 1 h; stronger effect = lower value | activity change, negative = inhibition, % at 76.9 µM | actives 0.13% (n = 420,000); in the data active means activity change below about -50%; inconclusive means mostly about -30% to -49%
#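 Compounds are screened against recombinant PI4K2A using PI as substrate and ATP, the latter dispensed at 300 microM. Reactions run one hour at ambient temperature before ADP-Glo detection; full inhibition defined by wells lacking enzyme.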
# Pin1 inh: blocks the human prolyl isomerase Pin1 | Pin1 FP peptide displacement, HiFluor488, 10 min | Potency, µM (top dose mostly 115 µM), actives largely listed as inhibitors | actives 0.009% (n = 390,000) | AID 504891; active means well fitted inhibition curve with a large enough effect in the polarisation, with a control signal flat, not every such curve was filed as active; inconclusive means small, poorly fitted or top-dose-only effect, or effect the other way, or a change in a side signal; inactive means no such curve, though single readings can be large or run the other way; the % refers to the polarisation
# Target sequence (Q13526 whole entry, looked up): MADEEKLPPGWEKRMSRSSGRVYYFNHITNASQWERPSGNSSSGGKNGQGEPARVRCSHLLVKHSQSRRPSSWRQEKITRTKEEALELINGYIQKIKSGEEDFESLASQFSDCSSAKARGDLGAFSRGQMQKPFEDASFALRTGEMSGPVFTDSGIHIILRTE
# Parental c127i: changes parental c127i cell counts in epigenetic modulator counter-screen; actives 20% (n = 60); mouse c127i parental cells, fluorescent cell count, 30 h; Potency, µM, actives largely listed as activators; AID 493065; shares compounds with Epigenetic derep
# HCC4017 tox: epigenetic modulators: cytotoxicity in HCC4017 lung cancer cells; HCC4017 NSCLC viability, CellTiter-Glo ATP luminescence, 72 h; AID 493071; actives 30% (n = 45); Potency, µM (top dose mostly 46.1 µM), usual class: cytotoxic; shares compounds with Epigenetic derep
# H358 tox: H358 cytotoxicity of epigenetic modulator hits | shares compounds with Epigenetic derep | Potency, µM (highest dose often 46.1 µM), hits mostly cytotoxic | H358 NSCLC viability, ATP luminescence, 72 h | actives 30% (n = 45)
# Numbers stand for hits; - = inactive; ? = inconclusive; . = no result given. Unless noted, the call rests on the fitted dose curve; in most records, active means well fitted curve in the direction sought with a large enough effect; inconclusive means small, poorly fitted or top-dose-only effect, or another doubt; inactive means no such curve, though single readings can be large; an effect the other way counts as inactive or inconclusive.
SMILES,p53 reactivator,Epigenetic derep,B2AR arrestin,Giardia kill,PI4K2A inh,Pin1 inh,Parental c127i,HCC4017 tox,H358 tox
CN(c1ccccc1)S(=O)(=O)c1nnc(NC(=O)c2ccccc2)s1,.,7.1µM,.,-,-,-,-,-,-
COc1cccc(N=Cc2c(O)n(-c3cccc(C)n3)c(=O)c3ccccc23)c1,-,-,-,-,-,-,.,.,.
COc1cccc(N2CCN(S(=O)(=O)c3ccc(-n4cnnn4)cc3)CC2)c1,-,?,-,-,-,-,-,-,-
COc1cccc(/C=N/Nc2nc(Nc3ccccc3)nc(-n3nc(C)cc3C)n2)c1O,-,2.5µM,?,-,-,-,-,2.5µM,4.4µM
COc1ccc2nc(NC(=O)c3ccccc3C(=O)O)sc2c1,-,.,-,-,-,-,.,.,.
O=C(Nc1ccc(S(=O)(=O)Nc2nccs2)cc1)c1cccc(N2C(=O)c3ccccc3C2=O)c1,-,-,-,?,-,?,.,.,.
C/C=C/c1ccc(OCC(=O)OCC(=O)NC2CC2)c(OC)c1,-,?,-,-,-,-,-,-,-
CCOC(=O)c1cc2c(=O)n3ccccc3nc2n(Cc2ccco2)c1=NC(=O)c1cccc(Br)c1,.,-,.,.,-,?,.,.,.
Cc1cc(NC(=O)C2CCCN(S(=O)(=O)c3cccc4nonc34)C2)ccc1Br (stereo not drawn),.,?,.,-,-,?,32µM,.,.
CC(C)(C)OC(=O)CC(=O)NNC(=O)c1nc2ccccc2[nH]1,.,.,.,.,.,-,.,.,.
O=C(CSc1cccc[n+]1[O-])c1ccccc1Br,-,3.5µM,?,-,-,-,-,-,-
NC(=S)N/N=C/c1ncc(C(F)(F)F)cc1Cl,-,4µM,?,-,-,?,-,?,?
N[C@H](C(=O)O)[C@@H](O)c1ccc(O)c(O)c1,.,.,.,.,-,.,.,.,.
CC(C)(C)OC(=O)n1c2ccsc2c2cnn(Cc3ccccc3F)c(=O)c21,.,.,.,.,.,-,.,.,.
CC1=C/C(=N\NC(=S)Nc2cccnc2)CC(C)(C)C1,-,6.3µM,?,-,-,-,-,?,-
CC(=O)[C@H](CC(C)C)NC(=O)[C@@H](CC(C)C)NC(=O)[C@H](CC(C)C)NC(=O)OCc1ccccc1,.,5µM,.,.,.,.,-,.,.
COC(=O)c1cc(S(N)(=O)=O)ccc1OC,.,.,.,.,-,.,.,.,.
CCOC(=O)c1cc2c(=O)n3ccccc3nc2n(Cc2ccco2)c1=NC(=O)c1ccc(Br)cc1,.,?,.,-,-,?,28µM,.,.
Cc1ccc(NC(=O)c2ccc(NCCN)c([N+](=O)[O-])c2)cc1,-,-,-,-,-,-,.,.,.
COCCNC(=O)c1c(NC(=O)c2nc(SC)ncc2Cl)sc2c1CCCC2,-,-,-,-,-,-,.,.,.
COc1ccccc1OCC(=O)N/N=C/C=C/c1ccc([N+](=O)[O-])o1,?,10µM,-,?,-,-,-,?,14µM
Cc1ccc(NC(=O)c2c(C)nc3sc(C(=O)NC4CCCC4)c(N)c3c2-c2ccco2)c(C)c1,-,?,-,-,-,?,?,.,.
O=[S+]([O-])(c1ccc(N2CCOCC2)nc1)N1CCN([S+](=O)([O-])c2c(F)cccc2F)CC1,.,.,.,.,.,-,.,.,.
COc1ccc(/C=C(/C#N)c2nc(-c3ccc(-c4ccccc4)cc3)cs2)cc1,.,-,.,.,-,-,.,.,.
O=C(O)c1c(O)c(-c2ccccc2)nc2ccccc12,.,.,.,.,-,.,.,.,.
CC(=O)Nc1cccc(S(=O)(=O)Nc2ccc(C)c(C)c2)c1,.,.,.,.,.,-,.,.,.
